Data reported in PubChem BioAssay (Tox21).
Inconclusive results are not listed. Calls of active or inactive are those of the source. Unless noted, calls follow the shape of the dose curve; as a rule, active = well fitted curve in the direction sought with a large enough effect in the repeat runs; inconclusive = weak or mixed curves; inactive = no such curve, though single readings can be large; an effect the other way counts as inactive or inconclusive.

How the values were obtained:
[1] = qHTS assay to identify small molecule antagonists of the estrogen receptor beta (ER-beta) signaling pathway - cell viability counter screen (AID 1259382);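 also: HEK293T cells carrying ER-beta-UAS-bla reporter stimulated with estradiol; series mostly up to about 92 µM; nearly all actives have a fitted effect of over 55% in size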
Method in brief: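 Following a 6 hr plating period, HEK293T cells carrying a UAS-driven beta-lactamase reporter under ER-beta control received compounds and 1nM E2 (final). After 16 hr at 37C and 2 hr substrate loading, CellTiter-Glo luminescence indicated viability.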

[2] = target: Estrogen receptor (Homo sapiens) (UniProt P03372); assay: qHTS assay to identify small molecule agonists of the estrogen receptor alpha (ER-alpha) signaling pathway in the presence of an antagonist (AID 1259383; calls by dose curve; also: top concentration of the series differs between compounds; nearly all actives have a fitted effect of over 15% in size)
Estrogen receptor (Homo sapiens), sequence (P03372 whole entry, looked up): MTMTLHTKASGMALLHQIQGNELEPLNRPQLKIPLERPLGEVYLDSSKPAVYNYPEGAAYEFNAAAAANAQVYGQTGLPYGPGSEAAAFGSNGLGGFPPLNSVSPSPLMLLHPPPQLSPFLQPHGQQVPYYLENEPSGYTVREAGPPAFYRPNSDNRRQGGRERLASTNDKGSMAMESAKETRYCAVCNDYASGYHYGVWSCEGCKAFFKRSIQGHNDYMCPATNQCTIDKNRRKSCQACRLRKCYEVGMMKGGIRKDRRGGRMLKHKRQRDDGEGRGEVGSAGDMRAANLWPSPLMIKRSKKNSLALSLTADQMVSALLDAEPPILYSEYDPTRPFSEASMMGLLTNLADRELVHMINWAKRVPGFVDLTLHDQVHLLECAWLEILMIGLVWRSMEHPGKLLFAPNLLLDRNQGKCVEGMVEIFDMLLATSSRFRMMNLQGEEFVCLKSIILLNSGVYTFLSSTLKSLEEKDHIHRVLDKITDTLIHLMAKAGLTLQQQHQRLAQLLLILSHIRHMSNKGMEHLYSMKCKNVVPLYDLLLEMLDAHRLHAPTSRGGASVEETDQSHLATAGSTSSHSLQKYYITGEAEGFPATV
Method in brief: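 Cells are hormone-deprived for 5 days (charcoal-stripped FBS, no phenol red), plated for 24hr, spiked with 10.0nM ICI-182,780, then dosed at 15 concentrations. After 22hr at 37C, ONE-Glo luminescence reports ERE-luciferase activity.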

[3] = qHTS assay to identify small molecule agonists or antagonists of the thyroid stimulating hormone receptor (TSHR) signaling pathway - wild type cell line counter screen (AID 1259384; calls by dose curve)
Method in brief: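 Counter screen in untransfected Hek293: compounds (15-point titration, triplicate) plus phosphodiesterase inhibitor Ro20-1724 added after 18 h plating; 30 min RT. Intracellular cAMP via competitive d2/cryptate immunoassay, 1 h incubation.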

[4] = target: Thyrotropin receptor (Homo sapiens) (UniProt P16473); assay: qHTS assay to identify small molecule antagonists of the thyroid stimulating hormone receptor (TSHR) signaling pathway (AID 1259385; calls by dose curve; also: nearly all actives have a fitted effect of over 20% in size)
Thyrotropin receptor (Homo sapiens), sequence (P16473 whole entry, looked up): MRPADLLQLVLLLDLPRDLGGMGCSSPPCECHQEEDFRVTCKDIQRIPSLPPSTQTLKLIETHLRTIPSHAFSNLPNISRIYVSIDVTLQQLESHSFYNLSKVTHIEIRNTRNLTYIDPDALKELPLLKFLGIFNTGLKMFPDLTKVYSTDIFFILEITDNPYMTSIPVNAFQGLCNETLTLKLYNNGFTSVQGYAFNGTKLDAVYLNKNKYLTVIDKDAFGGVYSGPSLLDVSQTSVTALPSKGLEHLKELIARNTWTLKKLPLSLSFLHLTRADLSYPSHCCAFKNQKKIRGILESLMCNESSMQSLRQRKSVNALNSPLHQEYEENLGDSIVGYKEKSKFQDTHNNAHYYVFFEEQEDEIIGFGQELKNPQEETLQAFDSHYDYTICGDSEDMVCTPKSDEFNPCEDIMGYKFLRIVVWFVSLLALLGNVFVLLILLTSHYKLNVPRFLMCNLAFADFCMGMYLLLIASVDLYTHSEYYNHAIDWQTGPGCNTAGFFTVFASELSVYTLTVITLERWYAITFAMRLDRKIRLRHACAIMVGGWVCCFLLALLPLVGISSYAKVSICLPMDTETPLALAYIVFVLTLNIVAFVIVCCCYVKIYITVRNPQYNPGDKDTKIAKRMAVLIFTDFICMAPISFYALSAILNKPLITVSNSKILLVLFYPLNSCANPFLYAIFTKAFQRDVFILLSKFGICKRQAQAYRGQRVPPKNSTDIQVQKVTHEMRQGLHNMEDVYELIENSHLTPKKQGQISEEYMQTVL
Method in brief: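 Antagonist mode: compound-treated TSHR-expressing HEK293 cells were stimulated with 1.5 ng/mL TSH (final) in presence of Ro20-1724 for 30 min at RT. HTRF cAMP detection after 1 h; each compound tested at 15 concentrations, triplicate.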

[5] = qHTS assay to identify small molecule agonists of the estrogen receptor alpha (ER-alpha) signaling pathway in the presence of an antagonist - cell viability counter screen (AID 1259386);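 also: series mostly up to about 92 µM; cells exposed to compounds for 22 h at 37 °C before the viability read; nearly all actives have a fitted effect of over 30% in size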
Method in brief: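 Cells are starved of estrogens for 5 days in charcoal-stripped serum, seeded for 24hr and co-treated with ICI-182,780 (10.0nM final) and test compounds. After 22hr at 37C, viability is read as CellTiter-Fluor fluorescence.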

[6] = target: Progesterone receptor (Homo sapiens) (UniProt P06401); assay: qHTS assay to identify small molecule agonists of the progesterone receptor (PR) signaling pathway (AID 1346784; calls by dose curve; also: nearly all actives have a fitted effect of over 30% in size)
Progesterone receptor (Homo sapiens), sequence (P06401 whole entry, looked up): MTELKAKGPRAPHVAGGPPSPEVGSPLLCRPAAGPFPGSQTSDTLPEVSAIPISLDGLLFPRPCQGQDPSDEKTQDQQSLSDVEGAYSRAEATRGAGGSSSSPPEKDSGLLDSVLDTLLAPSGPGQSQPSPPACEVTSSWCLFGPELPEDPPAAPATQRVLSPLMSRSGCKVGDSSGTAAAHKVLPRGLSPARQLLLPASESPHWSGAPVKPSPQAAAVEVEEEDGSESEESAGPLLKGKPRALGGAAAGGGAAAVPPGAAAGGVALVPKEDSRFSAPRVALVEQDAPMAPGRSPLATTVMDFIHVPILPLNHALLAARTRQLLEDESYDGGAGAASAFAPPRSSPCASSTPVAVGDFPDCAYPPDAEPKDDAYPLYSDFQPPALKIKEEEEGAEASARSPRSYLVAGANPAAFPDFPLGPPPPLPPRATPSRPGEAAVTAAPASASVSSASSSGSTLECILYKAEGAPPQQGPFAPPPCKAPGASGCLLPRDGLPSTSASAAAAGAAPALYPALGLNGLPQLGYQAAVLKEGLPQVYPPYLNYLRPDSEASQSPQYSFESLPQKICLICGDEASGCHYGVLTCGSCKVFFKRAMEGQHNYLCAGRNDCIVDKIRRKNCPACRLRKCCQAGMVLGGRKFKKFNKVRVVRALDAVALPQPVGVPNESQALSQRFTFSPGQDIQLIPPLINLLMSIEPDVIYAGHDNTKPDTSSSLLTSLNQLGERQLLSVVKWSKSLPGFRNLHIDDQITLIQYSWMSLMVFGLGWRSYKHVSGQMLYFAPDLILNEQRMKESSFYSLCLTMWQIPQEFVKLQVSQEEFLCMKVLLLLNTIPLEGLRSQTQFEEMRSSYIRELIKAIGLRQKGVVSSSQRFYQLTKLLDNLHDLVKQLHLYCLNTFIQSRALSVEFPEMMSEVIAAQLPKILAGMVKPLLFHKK
Method in brief: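 PR-UAS-bla HEK 293T cells carrying a UAS-driven beta-lactamase reporter were seeded in medium with 2% charcoal-stripped FBS, preincubated 6 hr at 37C, then exposed to compounds in DMSO for 16 hr; agonism was read by LiveBLAzer B/G FRET fluorescence.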

[7] = target: Progesterone receptor (Homo sapiens) (UniProt P06401); assay: qHTS assay to identify small molecule antagonists of the progesterone receptor (PR) signaling pathway (AID 1346795; active = well fitted inhibition curve with a large enough effect in the signal ratio in the repeat runs, not every such curve was filed as active; the % refers to the signal ratio)
Method in brief: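 PR-UAS-bla HEK293T cells carrying a UAS-driven beta-lactamase reporter were plated in medium with 2% charcoal-stripped FBS and rested 6 hr at 37C. Compounds were added with 1 nM R5020 (final) for 16 hr, then FRET substrate loaded 2 hr at room temperature.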

[8] = qHTS assay to identify small molecule antagonists of the TGF-beta/Smad signaling pathway - cell viability counter screen (AID 1346824); also: nearly all actives have a fitted effect of over 50% in size
Method in brief: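 Cytotoxicity counter-screen run in the same wells as the beta-lactamase Smad reporter read: CellTiter-Glo luminescence after 30 min at room temperature. HEK 293T SBE-bla cells had 5 hr compound exposure at 37 C with TGF-beta1 (0.25 ng/mL stock).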

[9] = qHTS assay to identify small molecule agonists of the TGF-beta/Smad signaling pathway - cell viability counter screen (AID 1346829); also: top concentration of the series differs between compounds; nearly all actives have a fitted effect of over 45% in size
Method in brief: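 Luminescence from CellTiter-Glo, read after a 30 min room-temperature incubation, gives cell viability of SBE-bla HEK 293T cells treated 5 hr with compounds at 37 C.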

[10] = qHTS assay to identify small molecule agonists of the TGF-beta/Smad signaling pathway (AID 1346859; active = well fitted activation curve with a large enough effect in the signal ratio in the repeat runs, not every such curve was filed as active; the % refers to the signal ratio; also: series mostly up to about 77 µM)
Method in brief: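 HEK 293T cells stably carrying a beta-lactamase reporter driven by the Smad binding element were seeded overnight, exposed to DMSO-dissolved compounds for 5 hr at 37 C, 5% CO2, then loaded with FRET substrate for 2 hr at room temperature.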

[11] = target: Thyrotropin-releasing hormone receptor (Homo sapiens) (UniProt P34981); assay: qHTS assay to identify small molecule antagonists of the thyrotropin-releasing hormone receptor (TRHR) signaling pathway (AID 1346877; active = well fitted inhibition curve with a large enough effect in the repeat runs, not every such curve was filed as active; also: series mostly up to about 51 µM)
Thyrotropin-releasing hormone receptor (Homo sapiens), sequence (P34981 whole entry, looked up): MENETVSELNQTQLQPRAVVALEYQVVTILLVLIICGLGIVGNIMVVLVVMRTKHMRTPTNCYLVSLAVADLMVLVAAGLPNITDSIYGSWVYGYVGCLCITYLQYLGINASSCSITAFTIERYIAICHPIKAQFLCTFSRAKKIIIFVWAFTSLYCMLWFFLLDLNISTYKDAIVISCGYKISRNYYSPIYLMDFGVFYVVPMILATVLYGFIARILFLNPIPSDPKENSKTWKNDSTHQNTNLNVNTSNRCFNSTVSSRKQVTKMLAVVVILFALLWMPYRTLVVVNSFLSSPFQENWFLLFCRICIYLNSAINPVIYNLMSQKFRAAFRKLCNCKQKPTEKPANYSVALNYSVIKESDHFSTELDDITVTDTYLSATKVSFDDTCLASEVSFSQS
Method in brief: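 Cells (TRHR-HEK293) are plated and kept 18 h at 37 °C/5% CO2. A calcium-sensitive dye is added for 2 h, compound follows for 5 min at room temperature, and TRH is then given at 1 nM final.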

[12] = target: Thyrotropin-releasing hormone receptor (Homo sapiens) (UniProt P34981); assay: qHTS assay to identify small molecule agonists of the thyrotropin-releasing hormone receptor (TRHR) signaling pathway (AID 1346891; calls by dose curve; also: series mostly up to about 58 µM)
Method in brief: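 TRHR-expressing HEK293 cells were plated 18 h at 37 °C/5% CO2, loaded with calcium dye 2 h at 37 °C, then given compound in DMSO; fluorescence was read kinetically for 3 min at 1 s intervals.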

[13] = Human pregnane X receptor (PXR) small molecule agonists, qHTS cell viability counter screen (AID 1346977); also: nearly all actives have a fitted effect of over 50% in size
Method in brief: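 PXR-Luc HepG2 cells in medium with 5% charcoal-stripped FBS were pre-incubated 5hr, then exposed to compounds for 24hr at 37C. Viability was read in the same wells by CellTiter-Fluor fluorescence, reagent added after 23hr with a 1hr incubation.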

[14] = Caspase-3/7 induction in HepG2 cells by small molecules, qHTS assay (AID 1346978); also: nearly all actives have a fitted effect of over 15% in size
Method in brief: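 Caspase-3/7 induction was measured by Caspase-Glo 3/7 luminescence (30 min, room temperature) after a 17 hr compound exposure of wild-type HepG2 cells seeded at 2,000 per well and pre-incubated 5 hr.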

[15] = Caspase-3/7 induction in CHO-K1 cells by small molecules, qHTS cell viability counter screen (AID 1346979); also: nearly all actives have a fitted effect of over 35% in size
Method in brief: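 Wild-type CHO-K1 cells were seeded at 1,500 per well, rested 5hr at 37 C, then exposed to compounds in DMSO. After 16hr, CellTiter-Fluor reagent was added and fluorescence read 1hr later as the viability measure.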

[16] = Caspase-3/7 induction in CHO-K1 cells by small molecules, qHTS assay (AID 1346980); also: nearly all actives have a fitted effect of over 15% in size
Method in brief: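 Luminescent Caspase-Glo 3/7 read (30min, room temperature) quantified apoptosis induction. Cells were wild-type CHO-K1, treated with compound for 17hr at 37 C and 5% CO2.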

[17] = Caspase-3/7 induction in HepG2 cells by small molecules, qHTS cell viability counter screen (AID 1346981); also: series mostly up to about 92 µM; nearly all actives have a fitted effect of over 30% in size
Method in brief: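 Steps: seed 2,000 HepG2 cells per well; incubate 5 hr at 37 C; pin-add compounds in DMSO; incubate 16 hr; add CellTiter-Fluor; after 1 hr at 37 C and 5% CO2, read fluorescence.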

[18] = qHTS assay to identify small molecule antagonists of the progesterone receptor (PR) signaling pathway - cell viability counter screen (AID 1346798); also: series mostly up to about 92 µM; nearly all actives have a fitted effect of over 50% in size
Method in brief: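 PR-UAS-bla HEK293T cells in medium with 2% charcoal-stripped FBS were treated with compounds plus R5020 for 16 hr at 37C. Cell viability was then read by CellTiter-Glo luminescence after 30 min at room temperature in the same wells.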

[19] = qHTS assay to identify small molecule agonists of the progesterone receptor (PR) signaling pathway - cell viability counter screen (AID 1346799; calls by dose curve; also: nearly all actives have a fitted effect of over 45% in size)
Method in brief: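 PR-UAS-bla HEK293T cells, 3,000 per well in medium with 2% charcoal-stripped FBS, were preincubated 6 hr at 37C, then exposed to compounds for 16 hr; viability was read as CellTiter-Glo luminescence after 30 min at room temperature.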
% is scaled to controls: 0 for no effect and ±100 for the full control effect.

CCCCCCCCCCCCCCCCCCOCCO
inactive: activity change, negative = cytotoxicity [1] 4.32% [at 19 µM] | activation [2] -1.02% [at 19 µM] | cAMP activity change [3] -0.284% [at 18.9 µM] | activity change, negative = inhibition [4] -0.175% [at 19 µM] | activity change, negative = cytotoxicity [5] 0.983% [at 19 µM] | activation [6] 3.24% [at 19 µM] | activity change, negative = inhibition [7] -1.49% [at 18.9 µM] | viability change, negative = cytotoxic [8] -1.95% [at 15.8 µM] | activity change, negative = cytotoxicity [9] -6.94% [at 15.8 µM] | activation [10] -0.657% [at 15.8 µM] | activity, negative = inhibition [11] 2.83% [at 10.5 µM] | activation [12] -0.279% [at 11.8 µM] | activity change, negative = cytotoxicity [13] 5.85% [at 19 µM] | caspase activation [14] 0.0407% [at 19 µM] | activity change, negative = cytotoxicity [15] -0.155% [at 19 µM] | caspase-3/7 activation [16] -1.25% [at 19 µM] | activity change, negative = cytotoxicity [17] 7.52% [at 19 µM]

CC1c2ccccc2CN1NC(=O)c1ccc(Cl)c(S(N)(=O)=O)c1 (stereo not drawn)
inactive: outcome [1] | Potency [2] | outcome [3] | outcome [4] | outcome [5] | Potency [6] | Potency [7] | outcome [18] | outcome [19] | outcome [8] | outcome [9] | outcome [11] | outcome [12] | outcome [13] | outcome [14] | Potency [15] | outcome [16] | outcome [17]

C=CCCCC
inactive: outcome [1] | Potency [2] | outcome [3] | outcome [4] | outcome [5] | Potency [6] | outcome [18] | outcome [19] | outcome [8] | outcome [9] | outcome [10] | outcome [13] | outcome [14] | Potency [15] | outcome [16] | outcome [17]

CO/N=C(/C(=O)N[C@@H]1C(=O)N2C(C(=O)[O-])=C(C[n+]3ccn4ncccc43)CS[C@H]12)c1nsc(N)n1
inactive: outcome [1] | Potency [2] | outcome [3] | outcome [4] | outcome [5] | Potency [6] | Potency [7] | outcome [19] | outcome [8] | outcome [9] | outcome [10] | outcome [13] | outcome [14] | Potency [15] | outcome [16] | outcome [17]

CCCc1ccc(O)cc1
inactive: outcome [1] | Potency [2] | outcome [3] | outcome [4] | outcome [5] | Potency [6] | Potency [7] | outcome [19] | outcome [8] | outcome [9] | outcome [11] | outcome [12] | outcome [13] | outcome [14] | outcome [16] | outcome [17]

CCCCOC(=O)[C@H](C)O
inactive: outcome [1] | Potency [2] | outcome [3] | outcome [4] | outcome [5] | Potency [6] | Potency [7] | outcome [19] | outcome [8] | outcome [9] | outcome [10] | outcome [12] | outcome [13] | outcome [14] | outcome [16] | outcome [17]

CCCCOCCOC(=O)COc1ccc(Cl)cc1Cl
inactive: outcome [1] | Potency [2] | outcome [3] | outcome [4] | outcome [5] | Potency [6] | Potency [7] | outcome [19] | outcome [8] | outcome [9] | outcome [10] | outcome [11] | outcome [12] | outcome [13] | outcome [14] | outcome [16] | outcome [17]

C=CCSSCCC
inactive: outcome [1] | Potency [2] | outcome [3] | outcome [4] | outcome [5] | Potency [6] | Potency [7] | outcome [18] | outcome [8] | outcome [9] | outcome [11] | outcome [12] | outcome [13] | outcome [14] | Potency [15] | outcome [16] | outcome [17]

CCC(C)C(C)=O (stereo not drawn)
inactive: outcome [1] | Potency [2] | outcome [3] | outcome [4] | outcome [5] | Potency [6] | outcome [18] | outcome [19] | outcome [8] | outcome [9] | outcome [10] | outcome [11] | outcome [12] | outcome [13] | outcome [14] | Potency [15] | outcome [16] | outcome [17]

CCCC(=O)OC/C=C(\C)CCC=C(C)C
inactive: outcome [1] | Potency [2] | outcome [3] | outcome [4] | outcome [5] | Potency [6] | Potency [7] | outcome [18] | outcome [8] | outcome [9] | outcome [10] | outcome [13] | outcome [14] | Potency [15] | outcome [16] | outcome [17]

CCC/C=C(\C=O)CC
inactive: outcome [1] | Potency [2] | outcome [3] | outcome [4] | outcome [5] | Potency [6] | outcome [18] | outcome [19] | outcome [8] | outcome [9] | outcome [10] | outcome [11] | outcome [12] | outcome [13] | outcome [14] | Potency [15] | outcome [16] | outcome [17]

CN1C[C@@H]2C[C@H]1CN2c1cc2c(cc1F)c(=O)c(C(=O)O)cn2C1CC1
inactive: activity change, negative = cytotoxicity [1] 7% [at 19 µM] | activation [2] 0.617% [at 19 µM] | cAMP activity change [3] -2.22% [at 18.9 µM] | activity change, negative = inhibition [4] -7.57% [at 19 µM] | activity change, negative = cytotoxicity [5] -0.242% [at 19 µM] | activation [6] 6.66% [at 19 µM] | activity change, negative = inhibition [7] 14.1% [at 18.9 µM] | activity change, negative = cytotoxicity [19] 18.9% [at 19 µM] | viability change, negative = cytotoxic [8] 1.45% [at 15.8 µM] | activity change, negative = cytotoxicity [9] 2.12% [at 15.8 µM] | activity, negative = inhibition [11] 1.83% [at 10.5 µM] | activation [12] -1.22% [at 11.8 µM] | activity change, negative = cytotoxicity [13] -0.63% [at 19 µM] | caspase activation [14] -0.0526% [at 19 µM] | activity change, negative = cytotoxicity [15] -0.0368% [at 19 µM] | caspase-3/7 activation [16] -1.08% [at 19 µM] | activity change, negative = cytotoxicity [17] -1.05% [at 19 µM]

CCN(CC)CCN
inactive: outcome [1] | Potency [2] | outcome [3] | outcome [4] | outcome [5] | Potency [6] | Potency [7] | outcome [18] | outcome [19] | outcome [8] | outcome [9] | outcome [13] | outcome [14] | Potency [15] | outcome [16] | outcome [17]
